EBV gp42 block: EBV gp42 inhibition; inhibition, % (tested at 21.74 µM); Fluorescence polarization binding assay, mP read-out; Q1HVG2; 220,000 compounds, 0.42% hits; AID 1085; in the data active = inhibition above about 50%
BCLXL inh: inhibitors of human Bcl-xL | inhibition, % at 10.9 µM | 320,000 compounds, 0.7% hits | Q07817 | GST-Bcl-xL / FITC-Bim BH3 peptide fluorescence polarization | AID 2129;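 active = inhibition above the mean of all tested compounds plus 3 SD, cutoff set per campaign, cut at about 30% in these data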;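 also: 0% = DMSO wells and 100% = unlabeled Bim-BH3 peptide competitor; inhibitors lower millipolarization by displacing the labeled peptide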
MEX-5 binding: C. elegans MEX-5 TCR-2 RNA binding activity | MEX-5/FITC-TCR2 RNA binding, fluorescence polarization; stronger effect = lower value | activity score (negative = inhibition of binding), % at 10 µM | 300,000 compounds, 0.38% hits | AID 1832;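 active = inhibition past about -25% in most replicates, and total fluorescence under double the plate's negative control median, limit read from the data; inconclusive = replicates evenly split on the limit, or fluorescence at least double controls; inactive = too little inhibition in most replicates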;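 also: 0% = DMSO and -100% = 5 µM competing unlabeled TCR2 RNA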
GLD-1 TGE inh: GLD-1-TGE RNA interaction inhibition (C. elegans); Q17339; inhibition, % at 5.96 µM; 320,000 compounds, 0.44% hits; purified GLD-1 + fluorescein TGE RNA, fluorescence polarization;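 active = percent inhibition above a per-plate cutoff, the plate mean of test compounds plus 3 SD, cut at about 30% in these data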;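 also: 0% = DMSO wells with GLD-1 and probe and 100% = wells lacking GLD-1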
Target sequence (Q17339 whole entry, looked up): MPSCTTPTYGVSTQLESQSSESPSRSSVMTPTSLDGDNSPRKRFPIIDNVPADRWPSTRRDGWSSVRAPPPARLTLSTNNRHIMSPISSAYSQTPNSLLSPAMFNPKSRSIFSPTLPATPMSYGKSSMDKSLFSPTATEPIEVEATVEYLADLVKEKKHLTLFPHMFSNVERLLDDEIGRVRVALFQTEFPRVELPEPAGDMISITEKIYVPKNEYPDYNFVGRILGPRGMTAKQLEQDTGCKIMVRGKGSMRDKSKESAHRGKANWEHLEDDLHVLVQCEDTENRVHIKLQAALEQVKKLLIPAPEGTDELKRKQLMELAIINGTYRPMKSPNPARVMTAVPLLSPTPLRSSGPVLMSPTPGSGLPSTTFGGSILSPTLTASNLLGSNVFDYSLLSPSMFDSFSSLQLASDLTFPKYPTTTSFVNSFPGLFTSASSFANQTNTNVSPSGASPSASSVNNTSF
MCL1-BIM inh: disrupts human MCL1 binding to BIM-BH3 peptide; AID 2057; inhibition, % at 10.9 µM; 320,000 compounds, 0.68% hits; GST-MCL1 / FITC-Bim-BH3 fluorescence polarization;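 active = inhibition above the mean inhibition of all tested compounds plus 3 SD, set per campaign, cut at about 40% in these data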;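 also: 0% = DMSO wells and 100% = unlabeled Bim-BH3 peptide control; higher means more loss of mP so more displacement of Bim peptide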
E coli Lon inh: inhibits E. coli Lon protease. P0A9M0. purified E. coli Lon protease, fluorescence polarization. inhibition, % at 7.94 µM. 360,000 compounds, 0.42% hits. AID 602123; in the data active = inhibition above about 13%, passing the limit was not always enough;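 also: 0% = enzyme with probe and DMSO and 100% = no enzyme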
Starred values were filed as active, the others as inactive; ? = inconclusive; nt = no result given. Compounds with a hit are over-represented: about 1.4% of the library has one in this group of screens.

SMILES | EBV gp42 block | BCLXL inh | MEX-5 binding | GLD-1 TGE inh | MCL1-BIM inh | E coli Lon inh
CN(C)c1ccc(/C=C/c2nc3ccccc3c(=O)[nH]2)cc1 | nt | -1 | -33* | -109 | -7 | -383
O=C(CN1C(=O)C2C3C=CC(C3)C2C1=O)NCc1ccccc1 (centres undefined) | -23 | 1 | -1 | 2 | 7 | 4
CCNC(=O)c1cc2c(=O)n3cccc(C)c3nc2n(CCc2ccccc2)c1=N | -14 | 16 | -66* | -2 | 6 | 6
CC(=O)c1ccc(NC(=O)C2Cc3ccccc3CN2C(=O)c2ccccc2)cc1 (centres undefined) | -6 | -2 | 0 | 2 | -6 | -2
C[C@H](NC(=O)c1ccco1)C(=O)NNC(=O)COc1cccc(C(F)(F)F)c1 | nt | nt | nt | 10 | nt | -3
COc1cc(N2N=C(c3ccccc3)CC2c2ccccc2)c(C=O)cc1C=O (centres undefined) | nt | 6 | -4 | 2 | 8 | 6
Cc1ccc(C(=O)N/C(=C\c2ccc(-c3ccccc3[N+](=O)[O-])o2)C(=O)NCCCN2CCOCC2)cc1 | nt | 32* | -7 | 18 | 27 | 7
O=C1CCCC2=C1C(c1ccc(Br)cc1)c1c([nH]c(=S)[nH]c1=O)N2 (centres undefined) | -10 | 34* | 1 | 8 | 6 | 4
CC1CC(C)CN(CCCNS(=O)(=O)c2ccc3c(c2)CCN3C(=O)C2CC2)C1 (centres undefined) | nt | -4 | -3 | 8 | -5 | 1
COc1cc(C(=O)NC(=S)Nc2ccc([N+](=O)[O-])cc2C)cc(OC)c1OC | -8 | 4 | -1 | 3 | 15 | 1
CC(C)On1c(SCC(=O)N(C)C)nc2ccccc2c1=O | -6 | -1 | -2 | -2 | 0 | nt
COc1cc(CN2CCN(c3cccc(C)c3C)CC2)cc(OC)c1O | 111* | 3 | -1 | 7 | 0 | -2
CCCN1C(=O)/C(=C/C=C2\N(CC)c3ccccc3C2(C)C)SC1=S | 127* | -49 | 3 | 25 | -71 | -158
CCCCN(C(=O)c1cc(CC)c(C)s1)c1c(N)n(CCC)c(=O)[nH]c1=O | nt | 1 | 1 | 3 | -11 | 2
CC1CN(S(=O)(=O)c2cccc(C(=O)NCCC3=CCCCC3)c2)CC(C)O1 (centres undefined) | nt | -10 | -2 | 5 | -21 | -5
CC1=C(C(=O)OCc2ccccc2)C(c2ccccc2[N+](=O)[O-])NC(=O)N1C (centres undefined) | nt | 12 | -39* | 10 | 19 | 3
O=Cc1cc2ccccc2nc1SCCCF | -6 | 4 | 5 | -12 | 3 | 5
ONc1cccnc1-n1nc(C(F)(F)F)cc1C(F)(F)F | 6 | 38* | -4 | 22 | 35 | nt
COc1ccc(C(=O)C(C)[n+]2ccc(C)c3ccccc32)cc1[N+](=O)[O-] (centres undefined) | nt | 34* | 2 | -44 | 39 | -44
COc1ccc(CCNc2nc(-c3cccnc3)cs2)cc1OC | 138* | 5 | 0 | 6 | 4 | -12
O=C1NC(=O)N(Cc2ccccc2)C1=O | nt | 57* | -1 | 30 | 53* | 1
CC1=CC(C#N)(C#N)C(C#N)(C#N)C(c2ccccc2)N1 (centres undefined) | 114* | 145* | -53* | 119* | 151* | nt
N#C/C(=C/c1ccc(-c2ccc(S(N)(=O)=O)cc2)o1)c1nc2ccccc2s1 | 64* | 45* | nt | -47 | 15 | -384
COc1ccc(/C=C2\N=C(c3c(-c4ccccc4)noc3C)OC2=O)cc1OC | 57* | 6 | 5 | 4 | 7 | -12
Cc1onc(-c2c(F)cccc2Cl)c1C(=O)NCc1ccccc1 | nt | 4 | -3 | 10 | 20 | -1
SMILES | EBV gp42 block | BCLXL inh | MEX-5 binding | GLD-1 TGE inh | MCL1-BIM inh | E coli Lon inh
Cc1ccccc1NS(=O)(=O)c1cc(C(=O)N2CCCC2)ccc1C | -15 | 48* | ? | -2 | 0 | -3
O=C1CCC/C(=N\NC(=O)COc2ccc(Cl)cc2)C1 | 7 | 6 | -3 | 64* | 10 | 16
Cc1cc(C)nc(NC(=NCCc2c[nH]c3ccccc23)NC(=O)C(C)(C)C)n1 | 9 | 6 | 3 | 4 | 0 | 4
NS(=O)(=O)c1ccc(NC(=O)c2ccc(-c3ccccc3)cc2)cc1 | 62* | nt | nt | nt | nt | -6
Cc1ccc(CNC(=O)CC(C)S(=O)(=O)c2ccc3c(c2)NC(=O)CO3)cc1 (centres undefined) | nt | 0 | 4 | 0 | -5 | 1
CC(C)c1ccc(C2C(C#N)=C(N)N3C(=C2C#N)Sc2ccccc23)cc1 (centres undefined) | -34 | -2 | -120* | -9 | -6 | nt
CC1(OC(=O)c2cccs2)C(=O)C=C2C=C(c3ccsc3)OC=C2C1=O (centres undefined) | nt | 13 | -27* | 17 | 27 | nt
CC(C)(C)C(=O)c1c(N)[nH]c(C(=O)c2ccccc2)c1-c1ccccc1Br | nt | nt | nt | nt | nt | -11
CCOn1c(=O)c(-c2cc3ccccc3o2)[n+]([O-])c2ccccc21 | -14 | 13 | -43* | 19 | 10 | -9
Cc1cc(C)c(C(N)=O)c(SCC(=O)c2cc(C)n(-c3cc(C)on3)c2C)n1 | nt | nt | nt | 5 | nt | -10
Cc1cccc(N/C(N)=N/c2nc(CSc3ccc(Cl)cc3)cc(=O)[nH]2)c1 | -3 | 2 | -3 | 7 | 3 | nt
COc1ccc(N=Cc2nc(-c3ccccc3)oc2OC(=O)c2ccccc2)cc1 | -15 | 0 | -1 | 1 | -2 | 0
CC1=CC(C)C(/C=N/N=C(N)N)C(C)C1 (centres undefined) | -7 | 2 | -3 | 1 | -1 | 0
O=C1c2ccccc2C(=O)N1/N=C/c1ccc(O)c(O)c1O | 6 | nt | -53* | nt | nt | 4
COc1cccc(/C=N/NC(=O)c2ccncc2)c1OC(=O)c1ccc(Br)cc1 | nt | 34* | -1 | 27 | 38 | 0
Cc1ccc(NS(=O)(=O)c2cc3c4c(cccc4c2)C(=O)NC3=O)cc1C | 18 | 31* | -7 | 11 | 27 | -3
COCc1cccc(-c2csc(C(C)(O)c3cccc(F)c3)n2)c1 (centres undefined) | nt | nt | nt | nt | nt | 2
O=C1CCC(=O)N1c1nc2n(n1)C(c1ccccc1)C=C(c1ccc(Br)cc1)N2 (centres undefined) | 51* | 18 | -12 | 28 | 29 | 5
CCOC(=O)N1CCN(CC(=O)c2ccc(O)c(C)c2O)CC1 | nt | 9 | -3 | 0 | 3 | 3
CCCn1c(SCC(=O)N(CC)CC)nnc1-c1ccncc1 | -3 | -1 | -4 | 2 | 0 | 2
CC(=O)Nc1ccc(NC(=O)c2cccc(-c3cc4ccccc4oc3=O)c2)cc1 | 1 | -3 | 0 | 2 | 8 | -1
COc1cc(CC(=O)N2CCN(S(=O)(=O)c3ccc(C(C)C)cc3)CC2)cc(OC)c1OC | nt | nt | nt | nt | nt | 3
CCn1nc(NC(=O)c2cccs2)c2cc3ccccc3nc21 | -14 | -2 | -3 | 3 | 2 | -6

Screening data as filed in PubChem.
